Measured values published in ChEMBL document CHEMBL3988442, “University of Dundee, Small-Polar-MMV Screening Library” (2021).
About 13,000 (27%) of roughly 48,000 compounds showed an effect of 50% or more. Some of the results follow.

These compounds were tested on Wolbachia pipientis (assay: Anti-Wolbachia Cell-Based Screen). Details: 5 µM.
Format: functional
Design: scale not given: in the data most compounds retested in dose-response had high values

| Structure (SMILES) | Percent Effect |
| --- | --- |
| Cc1cccc(N2CC[C@@H]3[C@@H](CO[C@H]3CNC(=O)c3ccco3)C2)n1 | -1.973% |
| Cc1cnn(C2CCCN(C(=O)c3cccc(Cn4ccnc4)c3)C2)c1 (stereo not given) | 6.448% |
| O=C(c1scc2c1OCCO2)N1CCC(Cc2cccc(CO)c2)C1 (stereo not given) | -12.67% |
| C=C(C)CNc1nc(CS(=O)(=O)c2ccccc2)cs1 | -10.96% |
| Cn1nccc1C(=O)N1CCOC(Cc2ccc(F)cc2)C1 (stereo not given) | -2.544% |
| Cc1cccc(C(=O)N2CCC(C(=O)c3cc(F)ccc3F)CC2)n1 | 159.7% |
| COc1cccc(C(=O)NS(=O)(=O)c2cccc(C#N)c2)c1OC | -1.089% |
| C=C(C)COc1ccccc1CNCCc1c[nH]cn1 | -1.538% |
| Cc1nc(CNC2CCc3nc(C(C)C)nn3C2)oc1C (stereo not given) | 22.08% |
| CC(NC(=O)N(C)Cc1ccc(Cl)s1)c1ccccn1 (stereo not given) | 6.324% |
| CC(=O)N(C)c1nc(CN2CCOC(Cn3cccn3)C2)cs1 (stereo not given) | -26.66% |
| O=C1CC(NS(=O)(=O)c2cccc(F)c2)CN1 (stereo not given) | 126.5% |
| CCC(C)NC(=O)CCNC(=O)c1c[nH]cc1-c1cccc(OC)c1 (stereo not given) | -21.59% |
| COc1ncccc1CNc1cc(N2CCCC2CO)ncn1 (stereo not given) | 0.4879% |
| Cc1nc2c(c(=O)[nH]1)CCN(Cc1ccc3c(c1)CCCN3C)C2 | 94.44% |
| Cc1noc(C2CCCN(C(=O)c3cc(Cl)cn3C)C2)n1 (stereo not given) | -4.017% |
| c1ccc(-c2noc(C3CCN(CCn4cccn4)CC3)n2)cc1 | 4.986% |
| CCC1=N[C@@]2(CC[C@@H]3CN(S(=O)(=O)CC)C[C@@H]32)C(=O)N1CCOC | -7.119% |
| Cc1cccc(N(CCC#N)S(=O)(=O)CC2CCCCO2)c1 (stereo not given) | -8.784% |
| CC(c1cccc(-c2cn(Cc3ccoc3)nn2)c1)N(C)C (stereo not given) | -9.392% |
| CC1(C(=O)NCc2cccnc2Oc2ccc(F)c(F)c2)CCCNC1 (stereo not given) | -1.745% |
| CN(c1cccnc1N1CCCC1)S(=O)(=O)c1cnn(C)c1 | 8.889% |

| Structure (SMILES) | Percent Effect |
| --- | --- |
| CC[C@H](C)[C@H](N)C(=O)N1CC(=O)c2sc(Nc3ccc(F)cc3)nc2C1 | 106.2% |
| O=C(c1ccc(O)nc1)N1CCC(Nc2cccnn2)CC1 | 95.42% |
| CCOCC1CCN(C(=O)C(c2c(F)cccc2F)N(C)C)CC1 (stereo not given) | -13.66% |
| Cc1nc(COCc2cnc3n2CCN(C2CCC2)C3C)cs1.O=C(O)C(F)(F)F (stereo not given) | 1.124% |
| CN(C)C(=O)CCCn1ccc(NCc2ccc(C#N)cc2)n1 | -12.19% |
| CCOc1ccccc1NC(C)C(=O)N(C)Cc1cccc(F)c1 (stereo not given) | 13.58% |
| Cc1cnn(C2CN(Cc3nc(-c4ccccn4)no3)C2)c1 | 99.99% |
| O=C(NC1CCCC1)[C@H]1C[C@H]2OCC[C@H]2N(Cc2ccoc2)C1.O=C(O)C(F)(F)F | 13.19% |
| CC(C)(O)CCc1ccc(C(=O)NCCC2CCCOC2)cc1 (stereo not given) | -14.7% |
| Fc1ccc(CNCc2cc(Br)c3c(c2)OCO3)cc1 | -17.14% |
| Cc1cc(C)c(S(=O)(=O)Nc2c(C)noc2C)cc1C(=O)O | -6.139% |
| Cc1nc(C2CCCN(C(=O)C(C)(C)n3cc(Cl)cn3)C2)no1 (stereo not given) | -4.996% |
| Cc1cnc(C)c(N2CCC(c3nnc(CN(C)C)n3C3CC3)CC2)n1 | 5.849% |
| CN(C)CCNC(=O)c1ccc(OC2CCN(S(C)(=O)=O)CC2)c(Cl)c1 | -4.841% |
| COCCN1CCN(CC(=O)N(C)Cc2cccc(F)c2)CC1C (stereo not given) | -2.425% |
| CCC1=N[C@@]2(CC[C@@H]3CN(S(=O)(=O)CC(C)C)C[C@@H]32)C(=O)N1CC | 2.129% |
| O=C(O)C(F)(F)F.O=C([C@H]1CCCO1)N1CCOC2(CCCN(c3ncccc3F)C2)C1 (stereo not given in full) | 94.35% |
| c1cnn(C2CN(CCCOc3ccc4c(c3)OCO4)C2)c1 | -8.072% |
| CC(=O)N1CCCCC1c1cc(C(=O)N2CCOCC2)[nH]n1 (stereo not given) | -8.904% |
| CN(C)c1ccc(CN(CCCn2ccnc2)Cc2c[nH]cn2)cc1.O=C(O)CC(O)(CC(=O)O)C(=O)O | -12.92% |
| Cc1cc(Cl)ccc1C(=O)N1C[C@H](C2CC2)[C@@H](N)C1 | -41.17% |
| COc1ccc(F)cc1-c1nc2c([nH]1)c(C1CC1)nn2C | 5.431% |

| Structure (SMILES) | Percent Effect |
| --- | --- |
| Cc1cnccc1NCCn1ccnc1C1CCOC1 (stereo not given) | -4.825% |
| CCOC(=O)N1CCC(OC)c2ccccc2N(C)C(=O)C1 (stereo not given) | 82.02% |
| O=C(Nc1ccccc1-c1ccccc1)N1C[C@@H]2CNC[C@]2(C(=O)O)C1 | -1.582% |
| CCCNC(=O)N1CCC(Oc2cc(C)ccc2F)(C(=O)O)CC1 | -9.891% |
| CCC(Nc1nc(C)nc2onc(C)c12)c1nc(C)c(C)s1 (stereo not given) | 99.23% |
| CCn1cnnc1CNC(=O)N1CCN(Cc2ccco2)CC1 | 145.2% |
| N#CC1(NC(=O)COc2cc(Cl)cc(Cl)c2)CCSC1 (stereo not given) | -14.75% |
| Cc1ccccc1C(Nc1ncnc2c1CCNC2)c1ccccc1 (stereo not given) | 93.65% |
| CC(C)NC(=O)C1CN(C(=O)N(C)C)CC12CCOCC2 (stereo not given) | 94.32% |
| CCN(CCCN1CCOCC1)C(=O)c1cnn(CC)c1 | -6.092% |
| CC(C)(C)C(N)c1nc(-c2nnc[nH]2)no1 (stereo not given) | -10.11% |
| N#Cc1cc(F)ccc1NCC1CCS(=O)(=O)CC1 | -20.22% |
| COc1c(CNCC(O)COc2ccc3c(c2)OCO3)c(C)nn1C (stereo not given) | 70.56% |
| CN(CC1CCCO1)c1nc(-c2cccnc2)nc2c1CCNCC2 (stereo not given) | -5.842% |
| Cn1cccc1C(=O)NCc1cnc2n1CCN(c1ccccn1)C2 | -1.189% |
| CCOCC1CN(S(=O)(=O)C2CC2)Cc2ncn(CC3CC3)c21 (stereo not given) | 93.99% |
| CN(Cc1ccco1)C(=O)C1CSCN1C(=O)c1cccnc1 (stereo not given) | 0.06211% |
| CN(CC(=O)N(C)C(c1cccnc1)c1ccc(F)c(F)c1)C1CC1 (stereo not given) | 12% |
| COCCN(C)c1nc(-c2ccncc2)nc2c1CCN(C(C)=O)C2 | 5.956% |
| Cn1cc(-c2nnn3c2COC(CNCc2nccs2)C3)cn1 (stereo not given) | 7.882% |
| CC(NC(=O)CCc1cccs1)c1nnc2n1CCCCC2 (stereo not given) | 108.8% |
